# Screens from PubChem BioAssay.
# An excerpt weighted towards active compounds, which were near 19% of everything screened.
# HT1080NT lethal – kills 2HG-producing HT-1080-NT fibrosarcoma cells; 360,000 tested, 1.6% active; Potency, µM (series often up to 46.1 µM), usual class: cytotoxic; HT-1080-NT fibrosarcoma viability, CellTiter-Glo ATP luminescence, 48 h;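 note: NT is the 2HG producing partner of a matched IDH1 knockdown line; nearly all actives have a fitted effect of over 55% in size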
#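 Viability of the 2HG-overproducing fibrosarcoma line after 48 hours of compound exposure at 37 degrees C was determined by luminescence with CellTiter-Glo, and concentration-effect curves were then fitted and categorized.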
# KB-3-1 tox – KB-3-1 parental cell cytotoxicity. KB-3-1 viability, CellTiter-Glo ATP luminescence, 72 h. Potency, µM (series often up to 46.1 µM), usual class: cytotoxic. AID 1347075. 400,000 tested, 1.4% active; note: nearly all actives have a fitted effect of over 60% in size
#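 Cytotoxicity in the drug-sensitive parental line KB-3-1 was scored as loss of CellTiter-Glo luminescence following 72 h incubation with compound. Values come from curve fitting of normalized concentration-response data.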
# KB-V1 MDR tox – kills drug-selected multidrug resistant KB-V1 cells; Potency, µM (top dose mostly 46.1 µM), hits mostly cytotoxic; AID 1347076; 400,000 tested, 3.4% active; KB-V1 MDR cells viability, CellTiter-Glo, 72 h; note: nearly all actives have a fitted effect of over 60% in size
#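 KB-V1, DMEM (no phenol red) + 10% FBS; cpd pin-transferred, titration series; 72 h, 37 degrees C; CellTiter-Glo, luminescence. Data normalized, curve-fit.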
# TDP1 cell CPT – DT40-hTDP1 cell growth loss with CPT | chicken DT40 Tdp1-/-;hTDP1 cells + 20 nM CPT, ATP luminescence, 48 h | Potency, µM (doses to about 46.2 µM), most hits filed as inhibitors | 420,000 tested, 12% active | AID 686979; note: nearly all actives have a fitted effect of over 55% in size
#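 Chicken DT40 Tdp1-/- cells complemented with human TDP1, 400 cells/well, exposed to compounds plus 20 nM camptothecin for at least 48 h at 37 C; viability read as ATP content by CellTiter-Glo luminescence.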
# HT1080 IDH1KD tx – kills HT-1080 cells with IDH1 knockdown. 360,000 tested, 2% active. AID 686971. HT-1080 IDH1 knockdown viability, ATP luminescence, 48 h. Potency, µM (titrated, usually from 46.1 µM), actives largely listed as cytotoxic
#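 Cytotoxicity counter-line: IDH1KD HT-1080, 48 h, CellTiter-Glo. Curves classed by r2, magnitude and activity.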
# DT40 TDP1 no CPT – qHTS for Inhibitors of human tyrosyl-DNA phosphodiesterase 1 (TDP1): qHTS in cells in absence of CPT | DT40 Tdp1-/- hTDP1 cells, no CPT, ATP luminescence, 48 h | Potency, µM (titrated, usually from 46.2 µM), usual class: inhibitors | 420,000 tested, 15% active | AID 686978, 2013; note: nearly all actives have a fitted effect of over 55% in size
#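 Camptothecin absent (DMSO only). Human TDP1-complemented DT40 knockout cells, 400 cells/well, 37 °C for minimum 48 hr; ATP measured via CellTiter-Glo, 30 min dark incubation, luminescence.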
# Numbers stand for hits; - = inactive; ? = inconclusive; . = not tested or not shown. Calls come from the whole dose curve; as a rule, active = well fitted curve in the direction sought with a large enough effect; inconclusive = small, poorly fitted or top-dose-only effect, or another doubt; inactive = no such curve, though single readings can be large; an effect the other way counts as inactive or inconclusive.
SMILES,HT1080NT lethal,KB-3-1 tox,KB-V1 MDR tox,TDP1 cell CPT,HT1080 IDH1KD tx,DT40 TDP1 no CPT
NC(=O)C1(Nc2ccc(-c3ccc(Cl)cc3)cc2)CCCC1,-,?,-,16µM,-,?
CCOc1ccc(S(=O)(=O)O)c2cccnc12,.,.,.,-,.,-
COc1ccc(C2CC(c3ccc4ccccc4c3)=NN2C(=O)CN2CCC(C(N)=O)CC2)cc1 (centres undefined),?,?,-,?,?,?
CC(C)NC(=O)[C@@H]1C[C@@H](Sc2ccccn2)CN1C1CCN(C)CC1,.,.,.,-,.,-
CC(NCC(O)COCCC12CC3CC(CC(C3)C1)C2)c1ccccc1 (centres undefined),?,?,?,6.51µM,?,14.6µM
CC(CC(=O)NCc1ccc(Cl)cc1)CC1=NS(=O)(=O)c2ccccc2N1 (centres undefined),.,-,-,?,.,?
COc1ccc(-n2[nH]c3c(cnc4ccccc43)c2=O)cc1,-,?,?,-,-,-
O=C(NC1CCCCC1)C(c1ccnc2ccccc12)n1c(=O)c(-c2ccco2)nc2ccccc21 (centres undefined),-,-,-,13µM,-,13µM
Cc1cc(=O)n2c(C(=O)Nc3ccc(C(=O)OC(C)C)cc3)c(C(=O)Nc3ccccc3)sc2n1,?,-,-,?,-,15µM
COc1ccc(-c2noc(CCC(=O)NCCCN3CCC(Cc4ccccc4)CC3)n2)cc1,?,?,?,14.6µM,?,14.6µM
O=C(NO)c1ccc(C(=O)N(C2CCCCC2)C2CCCCC2)cc1,?,?,-,16.4µM,?,20.6µM
CC(=O)NC(=S)Nc1ccc(S(=O)(=O)N(C)Cc2ccccc2)cc1,-,-,?,?,?,?
CCN1CCN(CCNC(=O)c2ccc(/C=C3/Sc4ccccc4N(Cc4ccccc4C)C3=O)cc2)CC1,15µM,?,-,?,21µM,?
Cc1ccc(S(=O)(=O)c2c(C(=O)c3ccccc3)cnc3cc4c(cc23)OCCO4)cc1,-,?,?,?,-,21µM
CC(=O)Nc1ccc(S(=O)(=O)NCCSCc2c(Cl)cccc2Cl)cc1,-,9.2µM,5.8µM,?,?,?
O=C(O)c1ccc(C(=O)Nc2cccc3ccccc23)c(C(=O)O)c1,-,-,-,-,-,-
COCCn1c(C)cc(O)c(C(c2ccccc2OC)N2CCCCC2)c1=O (centres undefined),.,-,-,-,.,-
O=[N+]([O-])c1ccccc1/C=C/C=N/n1c(-c2ccccc2F)n[nH]c1=S,-,-,-,-,-,-
COc1ccccc1CNC(=O)CSC(=S)N1CCCC1,-,-,-,-,-,-
C(=C\c1ccnc2ccccc12)/c1ccc(N2CCNCC2)cc1,.,?,?,?,.,14µM
O=C(N/N=C/C(Br)=C/c1ccccc1)c1ccc([N+](=O)[O-])cc1,-,-,-,4.1µM,-,4.1µM
CCOC(=O)c1c(S(=O)(=O)NCC(=O)Nc2ccc(F)cc2C)c(C)n(C)c1C,.,-,-,-,.,-
COc1ccc(OCC(O)CN2CCC(CN3C(=O)c4cccc5cccc(c45)C3=O)CC2)cc1 (centres undefined),23µM,-,-,13µM,?,21µM
COc1ccc(OC)c(NC(=O)CSc2ncnc3sc(C)cc23)c1,-,-,?,?,-,?
CCc1nc2ccc(C(=O)NCCOc3ccc(OC)cc3)cn2c1N(CC)CCOC,-,-,?,?,-,?
SMILES,HT1080NT lethal,KB-3-1 tox,KB-V1 MDR tox,TDP1 cell CPT,HT1080 IDH1KD tx,DT40 TDP1 no CPT
Nc1ccc(S(=O)(=O)NNC(=O)C(=O)NNc2ccccc2)cc1,10.3µM,-,-,-,?,-
Cn1c(=O)c2c(-c3ccc(Cl)cc3)n(CCc3ccccc3)cc2n(C)c1=O,.,-,-,?,.,23µM
CN(C)S(=O)(=O)c1ccc(C(=O)Nc2nnc(-c3cccs3)o2)cc1,-,-,?,13µM,?,23µM
O=C(N/N=C/c1c[nH]c2ccccc12)c1cc(-c2cccc3ccccc23)n[nH]1,?,?,-,?,8.2µM,?
Cc1ccc(-c2nc(C(=O)NC3CCCCCC3)no2)cc1,-,-,-,?,-,18µM
CC1(C(=O)NCCc2ccccc2)Cc2c(-c3cccc(C(N)=O)c3)ccnc2O1 (centres undefined),-,?,-,?,?,18.4µM
CN1C(=O)c2ccccc2Sc2ccc(NC(=O)N3CCOCC3)cc21,-,-,-,-,-,?
CCOCCn1c(=O)c2c(nc3n2CC(C)CN3CCc2ccccc2)n(C)c1=O (centres undefined),-,-,-,25.9µM,-,?
COc1ccc(CN(C)CCCn2cnc3c(SC)ncnc32)cc1OC,-,-,?,-,-,-
COC(=O)c1c(-c2ccc(Cl)cc2)noc1N1CCN(c2ccc(F)cc2)CC1,.,-,-,21µM,.,21µM
COc1cc(NC(=O)N2CCSc3ccccc32)cc(OC)c1OC,.,-,-,?,.,?
Cc1ccccc1NC(=O)c1c(NC(=O)c2ccccc2)sc2c1CCC2,.,-,-,-,.,-
CCNc1ccc(-c2nc(-c3ccco3)no2)cc1[N+](=O)[O-],.,-,?,-,.,-
CC1(C(=O)NS(=O)(=O)c2cccs2)CCN1C(=O)Cc1ccc(Cl)cc1Cl (centres undefined),-,-,-,-,-,-
CCC(C)NCCCCOc1cc(C)cc(C(C)C)c1 (centres undefined),?,-,?,?,?,18µM
Cc1c(C(=O)NCc2cccc([N+](=O)[O-])c2)sc(=O)n1Cc1ccc(C(C)C)cc1,-,?,9.2µM,?,-,?
CCOC(=O)C1=C(C)Nc2ccccc2N=C1N,?,-,-,-,?,-
CCCc1cc2c(=O)c(-c3ccc4c(c3)OCCO4)coc2cc1OC(=O)c1ccco1,?,-,-,?,?,?
Cc1ccc(C#N)c(SCc2ccccc2F)n1,-,-,-,-,-,-
CC(C)(C)OC(=O)C1=CC[C@@H](c2ccc(Cl)c(Cl)c2)N(S(=O)(=O)c2ccc(F)cc2)[C@H]1c1cccc(F)c1,-,-,-,?,-,15µM
O=S(=O)(NC1CCN(Cc2ccccc2)CC1)c1cccc2cccnc12,?,-,-,?,?,18µM
COc1ccccc1C(=O)NNC(=O)c1cc2ccccc2cc1O,?,-,?,13µM,?,18.4µM
COC(=O)c1[nH]c2ccccc2c1NC(=O)CN1CCN(c2cccc(OC)c2)C(C)C1 (centres undefined),-,18µM,?,23µM,?,18µM
O=C(Nc1ccc2c(c1)OCO2)C1CCCN(c2nc3ccccc3s2)C1 (centres undefined),-,?,-,?,?,?
COc1ccc2c(=O)c(OC)c(-c3ccccc3)oc2c1,.,.,.,?,.,7.3µM
